Source: PubChem BioAssay (several laboratories)
CYP2C9 act: CYP2C9 (human) activation. P11712. recombinant CYP2C9, luciferin-H conversion, luminescence; hits give high values; factor 1 = untreated enzyme, 0 = blocked. activation factor at 5 µM. 96,000 tested, 1.4% active. AID 1024;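 active means activation factor of 2 or more for CYP2C9 at a 5 µM dose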
CYP2C19 inh: inhibitors of human CYP2C19. P33261. inhibition, % at 5 µM. 96,000 tested, 21% active. CYP2C19 Supersomes, luciferin-H EGE luminescence, 30 min;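 active means CYP2C19 inhibition above a set limit at 5 µM in the primary screen, cut at about 50% in these data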
Target sequence (P33261 whole entry, looked up): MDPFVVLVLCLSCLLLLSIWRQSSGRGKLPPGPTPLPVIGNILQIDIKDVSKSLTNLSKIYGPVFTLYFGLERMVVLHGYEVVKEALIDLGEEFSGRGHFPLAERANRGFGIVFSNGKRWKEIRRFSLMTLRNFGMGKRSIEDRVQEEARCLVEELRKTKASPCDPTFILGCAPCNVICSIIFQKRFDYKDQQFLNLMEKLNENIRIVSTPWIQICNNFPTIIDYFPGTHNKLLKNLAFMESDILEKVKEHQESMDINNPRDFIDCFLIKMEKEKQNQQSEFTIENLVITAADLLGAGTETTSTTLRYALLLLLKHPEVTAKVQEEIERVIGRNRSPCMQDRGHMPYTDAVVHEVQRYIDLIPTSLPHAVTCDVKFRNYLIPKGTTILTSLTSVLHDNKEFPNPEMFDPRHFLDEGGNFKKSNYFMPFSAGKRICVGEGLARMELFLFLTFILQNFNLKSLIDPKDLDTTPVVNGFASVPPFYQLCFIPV
CYP2C9 inh: human CYP2C9 inhibition | CYP2C9 Supersomes, luciferin-H conversion, luminescence | AID 777 | 96,000 tested, 20% active | P11712 | inhibition, % at 5 µM;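 active means blocking of liver enzyme CYP2C9 beyond about 50% at 5 µM, limit read from the data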
CYP2C19 act: increases human CYP2C19 enzyme activity; P33261; recombinant CYP2C19, luciferin-H EGE luminescence; hits give high values; 0 = fully inhibited enzyme, 1 = untreated enzyme; activation factor at 5 µM; 96,000 tested, under 10 active;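 active means activation factor of at least 2 at 5 µM in the primary screen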
cytoskel mod: cytoskeleton assembly modification; HUVEC TNFa F-actin phalloidin imaging, high content; inhibition, % at 2 µM; 91,000 tested, 0.18% active; AID 836;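 active means inhibition above the batch mean plus 3 SD and confirmed as a hit by visual image inspection, cut at about 30% in these data, passing the limit was not always enough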
E-sel TNF inh: TNF alpha driven E-selectin expression inhibition. HUVEC TNFa-induced E-selectin immunofluorescence, high content. inhibition, % at 2 µM. 120,000 tested, 0.71% active. AID 1246;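 active means inhibition above the batch mean plus 3 SD, and confirmed as a hit on visual image review, cut at about 43% in these data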
Large screens that a line does not name were inactive. A selection: hits, their analogues and other compounds. The true share with any hit is near 22%.

Cc1ccc(-c2nnn(CC(=O)N(Cc3ccccc3)C(C(=O)NC(C)(C)C)c3ccncc3)n2)o1 (stereo not given)	CYP2C19 inh 50 (no result: cytoskel mod, E-sel TNF inh)
Cc1cc(Cl)cc(Cl)c1OCCOCCN(C)C	none (no result: CYP2C9 act, CYP2C19 inh, CYP2C9 inh, CYP2C19 act, cytoskel mod)
O=[N+]([O-])c1ccc2c(c1)C(N1CCOCC1)/C(=C/COc1ccc3ccccc3c1Br)O2 (stereo not given)	CYP2C19 inh 52.1
COc1ccc(C)cc1Cn1c(S(C)(=O)=O)nc2ccccc21	CYP2C19 inh 98.0, CYP2C9 inh 61.8
O=C1c2ccccc2C(=O)N1CCc1nc(-c2cccnc2)no1	CYP2C19 inh 51
CC1CC1C(=O)OCC(=O)NCc1ccccc1Cl (stereo not given)	CYP2C19 inh 88
Cc1ccc(-c2nnn(CC(=O)N(c3ccccc3)C(C(=O)NC(C)(C)C)c3cccs3)n2)o1 (stereo not given)	none (no result: CYP2C9 act, CYP2C19 inh, CYP2C9 inh, CYP2C19 act)
Cc1ccc(Cl)cc1N1CCN(S(=O)(=O)c2c(C)[nH]c(=O)[nH]c2=O)CC1	none
COc1ccc(C(=O)N2CCN(C(=O)c3ccncc3)CC2)cc1	none (no result: E-sel TNF inh)
N=c1c[n+](-c2ccc(Cl)cc2)[n-]o1	none
C#CC(=O)N(c1ccc(OC)c(OC)c1)C(C(=O)NC1CCCC1)c1cccs1 (stereo not given)	none
OCC1CCCN(C(=S)NCCc2ccccc2)C1 (stereo not given)	none
COCCCn1c(SCC(=O)n2c(C)c(C)c3ccccc32)nnc1-c1ccoc1C	CYP2C19 inh 88.8
O=S(=O)(c1ccccc1)c1ncc(C(F)(F)F)cc1Cl	none (no result: CYP2C9 act, CYP2C19 inh, CYP2C9 inh, CYP2C19 act, cytoskel mod)
COc1ccc(-c2c(C#N)c(SCc3c(C)noc3C)nc3c2C(=O)CC(C)(C)C3)cc1	none
Cc1cc(C)cc(OCc2nnc(SCC(=O)OC(C)C)o2)c1	CYP2C19 inh 60
O=C(CNS(=O)(=O)/C=C/c1ccccc1)OCC(=O)N1CCC(Cc2ccccc2)CC1	CYP2C9 inh 52
O=C1c2ccccc2-c2cccc(NS(=O)(=O)c3ccc(C(F)(F)F)cc3)c21	CYP2C9 inh 88
CCc1nnc(NC(=O)CSc2nnc(-c3c[nH]c4ccccc34)n2CC)s1	CYP2C9 inh 56.8 (no result: E-sel TNF inh)
COCCCNC(=O)CC(NS(=O)(=O)c1ccc(Cl)cc1)c1ccco1 (stereo not given)	CYP2C19 inh 60.8, CYP2C9 inh 51.8
CCOC(=O)C(NC(=O)c1ccc(OC)cc1)(N1CCOCC1)C(F)(F)F (stereo not given)	CYP2C9 inh 63
CCOC(=O)c1ccccc1NC(=O)CSc1nnc(Cc2cccn2C)n1-c1ccc(C)cc1	CYP2C19 inh 56, CYP2C9 inh 89 (no result: E-sel TNF inh)
COc1ccc(CCNC(=O)CN(C2CCCCC2)S(C)(=O)=O)cc1	none
O=C(Cc1c[nH]c2ccccc12)OCC(=O)c1ccccc1	CYP2C9 act 2.2
O=C(CSc1nc2ccccc2[nH]1)N1CCN(c2ccccc2)CC1	none (no result: cytoskel mod)
N#CCCN1CCN(S(=O)(=O)c2ccc(S(=O)(=O)NCC3CCCO3)cc2)CC1 (stereo not given)	none (no result: cytoskel mod)
COCCN(CCOC)C(=O)c1cc2sc3ccccc3c2s1	CYP2C9 act 2.8
CCN(CC)CCNc1c2c(c(C#N)c3nc4ccccc4n13)CCCC2	none
O=c1[nH][nH]c(C(F)(F)F)c1C=NCc1ccc(Cl)cc1	CYP2C19 inh 58
CC(C)CCNC(=O)NC(=O)CSc1nnc(COc2ccccc2Cl)o1	CYP2C9 inh 53
Cc1ccc(C)c(CN2C(=O)C3CCCN3c3ccc(S(=O)(=O)N4CCOCC4)cc32)c1 (stereo not given)	none (no result: CYP2C9 act, CYP2C19 inh, CYP2C9 inh, CYP2C19 act)
CC(C)NCCCOc1ccc(C(C)(C)c2ccccc2)cc1	none
COc1cc(NC(=O)c2cc(Cl)ccc2Cl)ccc1-c1cc2ccccc2oc1=O	none
CCOC(=O)N1CCN(C(=O)c2ccc(Cl)c(S(=O)(=O)Nc3ccccc3)c2)CC1	CYP2C9 inh 80
Nc1ncnc2c1ncn2CCNCCc1ccccc1	none
Cc1onc(-c2ccccc2)c1C(=O)Nc1nc(-c2ccccc2)cs1	CYP2C19 inh 70, CYP2C9 inh 72
COc1ccc(C(=O)NC2CCN(CC(=O)Nc3cccc(C)c3)CC2)cc1OC	none (no result: CYP2C9 act, CYP2C19 inh, CYP2C9 inh, CYP2C19 act)
COc1cc(OC)cc(C(=O)NC2=NCCS2)c1	none
CC(OC(=O)C1CCN(S(=O)(=O)c2ccccc2)CC1)C(=O)Nc1ncc(Cl)cc1Cl (stereo not given)	CYP2C19 inh 75, CYP2C9 inh 93 (no result: E-sel TNF inh)
CCOc1ccccc1N1C(=O)CC(N(O)c2ccccc2)C1=O (stereo not given)	CYP2C19 inh 93 (no result: E-sel TNF inh)
COc1ccc(S(=O)(=O)N2CCC(n3cnc4cc(C(F)(F)F)ccc43)CC2)cc1	CYP2C19 inh 74 (no result: cytoskel mod)
Cc1cc(C)n(-c2nnc(C)n2/N=C/c2ccccc2F)n1	none
Nc1nc2n(n1)C(c1ccccc1)CC(c1ccc(F)cc1)N2 (stereo not given)	CYP2C19 inh 98, CYP2C9 inh 93 (no result: E-sel TNF inh)
Cc1ccc(NC(=S)/C(=C(\[O-])c2ccc(C)c([N+](=O)[O-])c2)[n+]2ccccc2)cc1C	CYP2C9 inh 69.3 (no result: E-sel TNF inh)
CCOC(=O)C1CCN(C(=O)C2CCN(S(=O)(=O)c3cc(Cl)ccc3Cl)CC2)CC1	CYP2C9 act 2.4
COc1ccc(CNC(=O)C2Cc3ccccc3CN2C(=O)c2ccco2)cc1 (stereo not given)	none (no result: CYP2C9 act, CYP2C19 inh, CYP2C9 inh, CYP2C19 act, cytoskel mod)
Cc1cc(C)n(CCOc2nonc2N)n1	none
COc1ccc(Cn2nnnc2C(CC(C)C)N2CCN(c3ccccc3)CC2)cc1 (stereo not given)	CYP2C19 inh 74, CYP2C9 inh 65 (no result: E-sel TNF inh)
CCCn1c(N2CCN(CC(=O)c3c(C)n(C)c4ccc(OC)cc34)CC2)nc2c1c(=O)[nH]c(=O)n2C	none
CC(=O)c1ccc(Nc2cc(C)nc3c(C)cc(C)cc23)cc1	none (no result: CYP2C9 act, CYP2C19 inh, CYP2C9 inh, CYP2C19 act, cytoskel mod)
COc1ccc(-c2nnn(CC(=O)c3ccc4c(c3)OCCO4)n2)cc1OC	none (no result: CYP2C9 act, CYP2C19 inh, CYP2C9 inh, CYP2C19 act)
COC(CNC(=O)c1c[nH]c2ccc(S(=O)(=O)N3CCC4(CC3)OCCO4)cc2c1=O)OC	none (no result: CYP2C9 act, CYP2C19 inh, CYP2C9 inh, CYP2C19 act, cytoskel mod)
CCOC(=O)c1nnn(-c2nonc2N)c1COc1ccccc1	CYP2C9 inh 88
O=C(CN1CCN(Cc2ccccc2)C1=O)NCc1cccs1	none (no result: E-sel TNF inh)
COc1ccccc1Cn1nnc2c(=O)[nH]c(C3CCN(C(=O)c4ccccc4Cl)CC3)nc21	CYP2C19 inh 75.3, CYP2C9 inh 94.4
CCCc1ccc(-c2c(C)sc(N)c2C#N)cc1	CYP2C9 inh 68
N#CC1=C(N)Oc2n[nH]c(-c3ccccc3)c2C1c1ccsc1 (stereo not given)	none (no result: CYP2C9 act, CYP2C19 inh, CYP2C9 inh, CYP2C19 act)
Cc1cc(Nc2ccccc2)n(-c2nc3ccccc3[nH]2)n1	CYP2C9 inh 69.2 (no result: cytoskel mod)
COc1ccc(CCNC(=O)c2ccc(CNS(=O)(=O)c3cc(C)ccc3C)cc2)cc1OC	CYP2C19 inh 76, CYP2C9 inh 100
CC(=O)Oc1c(C)c(=O)n(C)c2ccccc12	none (no result: CYP2C9 act, CYP2C19 inh, CYP2C9 inh, CYP2C19 act, cytoskel mod)
COc1ccccc1CCNC(=O)c1ccoc1C	CYP2C19 inh 83
CCN(CC)S(=O)(=O)c1ccc(C(=O)NCCc2cc3c(OC)ccc(OC)c3[nH]c2=O)cc1	CYP2C9 inh 84.6 (no result: cytoskel mod)
CCc1nc2sc3c(c2c(=O)n1N)CCC3	none (no result: E-sel TNF inh)
O=C(CSc1nc2ccccc2c(=O)n1-c1ccc(F)cc1)Nc1ccc(N2CCOCC2)cc1	none (no result: CYP2C9 act, CYP2C19 inh, CYP2C9 inh, CYP2C19 act, cytoskel mod)
O=C(O)CCn1c(SCc2ccccc2)nc2ccccc21	none
CCCCCOc1ccc(NC(=O)c2cc(SC)ccc2Cl)cc1	none (no result: CYP2C9 act, CYP2C19 inh, CYP2C9 inh, CYP2C19 act, cytoskel mod)
CC(C)N1CCC(=NNC(=O)c2ccccc2[N+](=O)[O-])CC1	none (no result: CYP2C9 act, CYP2C19 inh, CYP2C9 inh, CYP2C19 act, cytoskel mod)
CCc1ccc(NC(=O)C2CCCCC2C(=O)O)cc1 (stereo not given)	none (no result: E-sel TNF inh)
Cc1ccc(CNC(=O)Nc2cccs2)cc1	CYP2C19 inh 51.3 (no result: cytoskel mod)
